Measurements as given in PubChem BioAssay AID504757 (Sanford-Burnham Center for Chemical Genomics, 2011).
The list shows a part of the results. Active and inactive are the calls of the source. Cut-off read from the data, not from the text of the source: active = inhibition above about 39%; inactive = the rest.

What follows are compounds tested against Cysteine protease ATG4B (Homo sapiens) (UniProt Q9Y4P1) (assay: re-tested blockers of ATG4B cleavage activity – biochemical, fluorescence, single concentration, confirmation (AID 504757)). Details: ATG4B protease fluorescent substrate cleavage assay; at 8.33 µM; stronger effect = higher value.
Sequence of Cysteine protease ATG4B (Homo sapiens) (Q9Y4P1 whole entry, looked up): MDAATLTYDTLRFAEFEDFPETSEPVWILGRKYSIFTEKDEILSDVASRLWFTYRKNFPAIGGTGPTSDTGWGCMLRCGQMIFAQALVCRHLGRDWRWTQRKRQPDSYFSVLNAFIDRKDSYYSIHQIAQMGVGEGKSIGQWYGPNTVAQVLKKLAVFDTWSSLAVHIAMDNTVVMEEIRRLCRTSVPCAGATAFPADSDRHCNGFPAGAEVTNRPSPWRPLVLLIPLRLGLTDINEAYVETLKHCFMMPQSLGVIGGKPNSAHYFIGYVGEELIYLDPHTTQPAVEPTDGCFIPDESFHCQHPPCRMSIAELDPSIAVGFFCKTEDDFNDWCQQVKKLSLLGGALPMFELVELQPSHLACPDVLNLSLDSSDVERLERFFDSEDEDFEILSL

inhibition, active:
CCCC1=Nc2cc(C(=O)NCc3ccco3)ccc2Sc2ccccc21 54.3%
Cc1ccc(-n2c(SCC(=O)N/N=C/C=C/c3ccccc3[N+](=O)[O-])nc3ccccc3c2=O)cc1 46.6%
CCCOc1ccc2c3c(c(=O)oc2c1OCCC)CCC3 60.3%
O=C(O)C(c1ccccc1)N1C(=O)/C(=C\c2ccc(-c3cccc(Cl)c3)o2)SC1=S (stereo unspecified) 38.8%
O=C1Nc2cc(Cl)c(Cl)cc2N(O)N1c1cc(Cl)cc(Cl)c1 64.3%
NC(=O)c1sc2nc3c(c(-c4ccccc4)c2c1N)CCC3 57.5%
Cc1ccc(-c2cc(C(=O)N3CCc4ccccc4C3)no2)cc1 66.7%
CCc1ccc2c(c1)C(c1ccc([N+](=O)[O-])cc1)=NNC(c1ccccc1)=N2 51.2%
COc1ccc(/C=C2/SC(=O)N(CCCCCC(=O)Nc3ccccc3C(=O)O)C2=S)cc1 56.7%
FC(F)(F)Oc1ccc(NC(=S)NCc2ccccc2)cc1 71.7%
CCOC(=O)C(C)Sc1nc2ccccc2c(=O)n1CC1CCCCC1 (stereo unspecified) 54.5%
CN(C)Cc1ccc(F)cc1Sc1cc(Cl)ccc1Cl 67.4%
CC(=O)Nc1ccc(C(=O)Nc2nc(-c3cc(C)n(Cc4ccccc4)c3C)cs2)cc1 62.7%
COC(=O)N/N=C/c1cn(CCCOc2ccc(C)cc2)c2ccccc12 64.9%
O=C(O)CCn1cc(/C=C/C(=O)c2ccc(Cl)cc2)c(-c2cccc(Br)c2)n1 56.8%
Cc1ccc(N=C2NC(=O)/C(=C/C=C/c3ccco3)S2)cc1C 66.8%
OC(CNCc1ccc(Cl)c(Cl)c1)c1ccccc1 (stereo unspecified) 73.9%
COc1ccc(/C=C2\CCc3ccccc3C2=O)c(OC)c1OC 90.7%
CCOC(=O)c1c(-c2ccccc2)oc2cc(Br)c(O)c(C=O)c12 79%
Clc1ccccc1CSc1nnc(-c2ccco2)c(-c2ccco2)n1 64.1%
Cc1ccc(CSc2nc(-c3ccccc3)c(C#N)c(=O)[nH]2)cc1 54.3%
